Assay results taken from ChEMBL document CHEMBL3988442, “University of Dundee, Small-Polar-MMV Screening Library” (2021).
For part of these data: Potency and affinity values are given separately.

Key:
Set-up in all cases: scale not given: direction of the effect not stated beside the values
[1] = molecular target: Protein translocase subunit SecA (Escherichia coli (strain K12)) (UniProt P10408); assay: Assay to Identify E. coli SecA ATPase Inhibitors; assay type: functional; conditions: 30 µM
[2] = molecular target: T1, Ubiquitin-activating enzyme e1, putative (Leishmania donovani (strain BPK282A1)) (UniProt E9BSI1); assay: Leishmania donovani Ubiquitin Activating Enzyme (LdE1); assay type: functional; conditions: 30 µM
T1 sequence (whole entry): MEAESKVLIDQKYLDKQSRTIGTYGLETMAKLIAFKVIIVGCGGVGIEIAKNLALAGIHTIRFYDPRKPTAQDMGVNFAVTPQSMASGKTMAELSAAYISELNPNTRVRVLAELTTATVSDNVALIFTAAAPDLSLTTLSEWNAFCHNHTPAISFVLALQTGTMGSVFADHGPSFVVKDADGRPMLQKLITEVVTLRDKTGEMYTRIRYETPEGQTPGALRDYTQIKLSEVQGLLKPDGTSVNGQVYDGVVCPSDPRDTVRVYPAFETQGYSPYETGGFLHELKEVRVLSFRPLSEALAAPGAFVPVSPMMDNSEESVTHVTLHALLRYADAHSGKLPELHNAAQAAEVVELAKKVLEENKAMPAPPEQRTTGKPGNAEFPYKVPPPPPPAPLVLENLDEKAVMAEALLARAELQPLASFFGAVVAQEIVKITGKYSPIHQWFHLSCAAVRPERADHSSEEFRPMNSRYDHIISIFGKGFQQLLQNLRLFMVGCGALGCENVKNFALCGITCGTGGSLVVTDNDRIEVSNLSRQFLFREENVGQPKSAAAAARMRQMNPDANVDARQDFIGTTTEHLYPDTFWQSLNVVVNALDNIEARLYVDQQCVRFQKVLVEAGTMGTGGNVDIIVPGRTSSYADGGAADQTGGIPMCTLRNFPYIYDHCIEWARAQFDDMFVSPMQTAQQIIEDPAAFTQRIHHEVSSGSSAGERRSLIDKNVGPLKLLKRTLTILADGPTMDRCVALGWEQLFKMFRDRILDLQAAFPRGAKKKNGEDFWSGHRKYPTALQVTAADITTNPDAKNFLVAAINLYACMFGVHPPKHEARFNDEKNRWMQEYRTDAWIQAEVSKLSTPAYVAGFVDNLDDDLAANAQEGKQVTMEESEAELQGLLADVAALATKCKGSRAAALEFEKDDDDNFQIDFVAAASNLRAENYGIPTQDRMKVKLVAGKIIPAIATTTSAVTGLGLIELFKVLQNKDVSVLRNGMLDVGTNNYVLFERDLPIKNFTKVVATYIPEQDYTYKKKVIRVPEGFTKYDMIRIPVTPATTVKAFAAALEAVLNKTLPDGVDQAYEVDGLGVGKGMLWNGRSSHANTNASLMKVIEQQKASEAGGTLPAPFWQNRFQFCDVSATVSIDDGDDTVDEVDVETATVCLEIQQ

[3] = molecular target: AMP-activated protein kinase, AMPK (Homo sapiens) (UniProt P54646+O43741+P54619+Q9UGJ0+Q9Y478+Q13131+Q9UGI9); assay: AMP-dependent Kinase enzyme assay. An in vitro enzyme assay that detects ADP turnover that is directly proportional to AMPK activity. This uses naive AMPK that is activated during the assay with MK-8722; assay type: functional; conditions: 30 µM
[4] = molecular target: Sialic acid-binding Ig-like lectin 9 (Homo sapiens) (UniProt Q9Y336); assay: Hs-Siglec9 ALPHAscreen SOP 20170721; conditions: 10 µM
[5] = system: Trypanosoma cruzi; assay: Trypanosoma cruzi phosphomannomutase and mannose-1-phosphate guanylyltransferase assay; assay type: functional; conditions: 10 µM
[6] = molecular target: T2, Arginase-2, mitochondrial (Homo sapiens) (UniProt P78540); assay: in vitro enzyme assay to detect the production of urea directly proportional to the activity of Arginase II; assay type: functional; conditions: 33.3 µM; further: in the data most compounds retested in dose-response had high values
T2 sequence (whole entry): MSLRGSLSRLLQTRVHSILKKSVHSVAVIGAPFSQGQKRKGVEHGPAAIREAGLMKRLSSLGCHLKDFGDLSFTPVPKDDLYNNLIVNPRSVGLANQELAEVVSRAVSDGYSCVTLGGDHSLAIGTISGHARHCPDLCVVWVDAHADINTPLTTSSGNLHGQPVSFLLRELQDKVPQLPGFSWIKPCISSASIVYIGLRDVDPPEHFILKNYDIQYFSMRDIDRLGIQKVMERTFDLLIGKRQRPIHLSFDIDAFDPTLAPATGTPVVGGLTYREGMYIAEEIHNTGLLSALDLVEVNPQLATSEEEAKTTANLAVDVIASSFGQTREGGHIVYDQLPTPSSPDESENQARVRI

[7] = molecular target: T3, Proteasome subunit beta (Trypanosoma cruzi) (UniProt O96673); assay: Trypanosoma cruzi proteasome chymotrypsin-like activity (TcProtChymo) assay.; further: in the data most compounds retested in dose-response had high values; assay type: functional; conditions: 9.37 µM
T3 sequence (whole entry): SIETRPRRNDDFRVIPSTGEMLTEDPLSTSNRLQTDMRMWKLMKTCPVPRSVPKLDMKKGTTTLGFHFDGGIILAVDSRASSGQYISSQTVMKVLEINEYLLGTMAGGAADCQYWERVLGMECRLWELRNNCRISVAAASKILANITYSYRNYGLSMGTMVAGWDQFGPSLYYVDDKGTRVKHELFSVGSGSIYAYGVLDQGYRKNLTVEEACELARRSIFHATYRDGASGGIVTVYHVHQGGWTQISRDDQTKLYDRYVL

[8] = species on record: Homo sapiens; assay: To identify inhibition of the IFN signalling (Jak-Stat) pathway via expression of an eGFP reporter gene under the control of an IFN-stimulated response element (ISRE) containing MxA promoter.; assay type: functional; conditions: 30 µM
[9] = molecular target: T4, Tyrosyl-tRNA synthetase, putative (Trypanosoma cruzi (strain CL Brener)) (UniProt Q4DSP6); assay: Trypanosoma cruzi tyrosyl tRNA synthetase (TcYRS) _High Tyrosine SOP; assay type: functional; conditions: 30 µM; further: in the data most compounds retested in dose-response had high values
T4 sequence (whole entry): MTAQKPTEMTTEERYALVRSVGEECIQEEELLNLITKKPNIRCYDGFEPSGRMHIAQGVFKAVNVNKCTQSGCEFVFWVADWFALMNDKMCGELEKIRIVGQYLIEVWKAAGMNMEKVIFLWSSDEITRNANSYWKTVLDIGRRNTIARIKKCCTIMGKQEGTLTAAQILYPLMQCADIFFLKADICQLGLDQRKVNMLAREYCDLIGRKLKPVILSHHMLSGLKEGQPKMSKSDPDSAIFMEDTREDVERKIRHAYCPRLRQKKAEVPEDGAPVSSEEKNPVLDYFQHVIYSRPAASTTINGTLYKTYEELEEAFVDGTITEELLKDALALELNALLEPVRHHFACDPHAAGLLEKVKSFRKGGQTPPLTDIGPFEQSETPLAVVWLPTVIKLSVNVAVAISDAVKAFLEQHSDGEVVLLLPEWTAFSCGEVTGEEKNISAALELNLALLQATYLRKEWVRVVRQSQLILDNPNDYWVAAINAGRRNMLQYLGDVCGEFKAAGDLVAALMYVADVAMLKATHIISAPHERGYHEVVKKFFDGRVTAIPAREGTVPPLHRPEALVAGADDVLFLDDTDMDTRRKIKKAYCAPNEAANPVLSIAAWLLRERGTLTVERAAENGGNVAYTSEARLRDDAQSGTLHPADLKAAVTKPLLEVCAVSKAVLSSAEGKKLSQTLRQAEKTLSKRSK

[10] = molecular target: T4, Tyrosyl-tRNA synthetase, putative (Trypanosoma cruzi (strain CL Brener)); assay: Trypanosoma cruzi tyrosyl tRNA synthetase (TcYRS) SOP; assay type: functional; conditions: 30 µM
[11] = molecular target: Chromo domain-containing protein 1 (Saccharomyces cerevisiae (strain ATCC 204508 / S288c) (Baker's yeast)) (UniProt P32657); assay: ScCHD-1 Enzyme Inhibition Assay; assay type: functional; conditions: 30 µM; further: in the data most compounds retested in dose-response had high values
Sequence of Chromo domain-containing protein 1 (Saccharomyces cerevisiae (strain ATCC 204508 / S288c) (Baker's yeast)) (P32657 whole entry, the tested form may be a part): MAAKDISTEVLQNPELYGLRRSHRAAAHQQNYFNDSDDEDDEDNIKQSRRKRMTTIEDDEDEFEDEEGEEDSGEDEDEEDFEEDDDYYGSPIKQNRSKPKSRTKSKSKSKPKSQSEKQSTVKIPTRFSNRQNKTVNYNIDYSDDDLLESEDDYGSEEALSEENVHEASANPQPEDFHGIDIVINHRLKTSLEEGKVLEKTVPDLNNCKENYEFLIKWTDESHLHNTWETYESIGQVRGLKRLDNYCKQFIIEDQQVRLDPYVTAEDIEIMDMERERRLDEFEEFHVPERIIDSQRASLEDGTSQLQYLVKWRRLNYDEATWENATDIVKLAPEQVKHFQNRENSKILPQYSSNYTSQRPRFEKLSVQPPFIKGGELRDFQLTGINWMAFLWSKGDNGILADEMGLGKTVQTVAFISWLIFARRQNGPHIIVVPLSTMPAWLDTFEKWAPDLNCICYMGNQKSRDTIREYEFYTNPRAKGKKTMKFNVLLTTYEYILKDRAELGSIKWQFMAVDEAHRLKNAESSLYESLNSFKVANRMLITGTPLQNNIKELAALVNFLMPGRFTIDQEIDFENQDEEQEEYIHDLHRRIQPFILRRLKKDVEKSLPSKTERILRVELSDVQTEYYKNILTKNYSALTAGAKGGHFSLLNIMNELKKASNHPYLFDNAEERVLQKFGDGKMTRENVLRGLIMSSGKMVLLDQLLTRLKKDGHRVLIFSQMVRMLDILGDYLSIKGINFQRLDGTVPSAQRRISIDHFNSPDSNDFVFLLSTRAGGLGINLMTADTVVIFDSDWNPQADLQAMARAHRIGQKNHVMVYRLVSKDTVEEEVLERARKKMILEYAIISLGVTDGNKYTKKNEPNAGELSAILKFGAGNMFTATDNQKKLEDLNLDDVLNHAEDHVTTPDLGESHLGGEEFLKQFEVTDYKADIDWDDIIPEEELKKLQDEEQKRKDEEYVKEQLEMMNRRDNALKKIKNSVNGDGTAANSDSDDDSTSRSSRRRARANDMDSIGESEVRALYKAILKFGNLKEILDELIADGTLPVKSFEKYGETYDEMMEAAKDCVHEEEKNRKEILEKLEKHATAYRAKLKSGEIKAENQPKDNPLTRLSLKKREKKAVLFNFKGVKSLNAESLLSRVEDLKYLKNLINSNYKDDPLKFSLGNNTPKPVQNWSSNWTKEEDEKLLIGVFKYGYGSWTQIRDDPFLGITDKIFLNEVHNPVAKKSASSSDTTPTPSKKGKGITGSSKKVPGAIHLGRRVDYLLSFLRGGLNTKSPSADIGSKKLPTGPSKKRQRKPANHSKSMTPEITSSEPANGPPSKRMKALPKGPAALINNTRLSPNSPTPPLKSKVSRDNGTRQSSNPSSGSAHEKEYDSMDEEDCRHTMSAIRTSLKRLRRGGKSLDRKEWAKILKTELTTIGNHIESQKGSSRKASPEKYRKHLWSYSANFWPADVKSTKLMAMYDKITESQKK

Sequence of Sialic acid-binding Ig-like lectin 9 (Homo sapiens) (Q9Y336 whole entry): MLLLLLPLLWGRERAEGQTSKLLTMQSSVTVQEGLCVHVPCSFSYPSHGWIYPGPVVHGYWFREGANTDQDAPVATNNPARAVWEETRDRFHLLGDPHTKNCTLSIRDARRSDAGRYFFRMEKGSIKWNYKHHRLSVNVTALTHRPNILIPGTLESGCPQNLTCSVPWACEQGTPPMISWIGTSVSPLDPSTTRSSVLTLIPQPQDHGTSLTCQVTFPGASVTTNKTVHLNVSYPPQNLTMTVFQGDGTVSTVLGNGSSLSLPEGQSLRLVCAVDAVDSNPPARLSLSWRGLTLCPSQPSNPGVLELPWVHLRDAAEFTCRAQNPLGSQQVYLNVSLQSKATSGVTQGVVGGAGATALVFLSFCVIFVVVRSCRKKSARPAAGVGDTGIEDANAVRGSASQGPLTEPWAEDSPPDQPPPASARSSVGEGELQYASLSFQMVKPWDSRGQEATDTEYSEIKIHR
Sequence of Protein translocase subunit SecA (Escherichia coli (strain K12)) (P10408 whole entry): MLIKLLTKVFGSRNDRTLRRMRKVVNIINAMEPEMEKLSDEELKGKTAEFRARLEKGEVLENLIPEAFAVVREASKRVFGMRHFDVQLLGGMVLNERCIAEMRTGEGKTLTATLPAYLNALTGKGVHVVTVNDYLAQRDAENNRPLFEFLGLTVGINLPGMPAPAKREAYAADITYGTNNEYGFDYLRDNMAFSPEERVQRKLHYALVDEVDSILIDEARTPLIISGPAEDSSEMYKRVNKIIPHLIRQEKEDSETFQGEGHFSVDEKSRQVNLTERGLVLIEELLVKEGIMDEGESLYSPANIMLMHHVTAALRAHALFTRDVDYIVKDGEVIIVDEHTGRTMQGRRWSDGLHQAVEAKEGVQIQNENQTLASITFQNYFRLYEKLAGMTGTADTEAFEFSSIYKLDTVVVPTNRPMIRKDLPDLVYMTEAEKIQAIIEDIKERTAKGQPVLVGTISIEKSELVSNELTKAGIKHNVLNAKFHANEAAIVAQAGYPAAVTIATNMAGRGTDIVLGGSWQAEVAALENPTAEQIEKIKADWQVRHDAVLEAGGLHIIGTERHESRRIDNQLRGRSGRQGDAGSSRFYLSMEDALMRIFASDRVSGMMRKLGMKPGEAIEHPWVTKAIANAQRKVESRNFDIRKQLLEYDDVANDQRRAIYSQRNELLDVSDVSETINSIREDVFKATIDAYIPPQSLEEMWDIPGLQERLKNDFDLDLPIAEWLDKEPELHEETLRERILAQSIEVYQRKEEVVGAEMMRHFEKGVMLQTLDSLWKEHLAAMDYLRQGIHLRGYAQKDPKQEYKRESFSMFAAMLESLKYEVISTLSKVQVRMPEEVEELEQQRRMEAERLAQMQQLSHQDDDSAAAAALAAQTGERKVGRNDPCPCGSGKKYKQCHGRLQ

| SMILES | Percent Effect [1] | Percent Effect [2] | Percent Effect [3] | Percent Effect [4] | Percent Effect [5] | Percent Effect [6] | Percent Effect [7] | Percent Effect [8] | Percent Effect [9] | Percent Effect [10] | Percent Effect [11] |
| --- | --- | --- | --- | --- | --- | --- | --- | --- | --- | --- | --- |
| NC(=O)c1ccc(N2CCCCC2)c(NC(=O)c2cc(Br)ccc2F)c1 | -3.67% | 7.79% | 2.61% | 8.24% | 0.295% | -16.6% | 14.8% | 1.93% | 4.3% | 6.17% | 24.8% |
| CC(=O)N1CCC(C(=O)NCCN2CCCCC2)CC1 | -1.49% | 9.72% | -3.56% | -2.74% | 0.875% | 1.77% | 17.5% | -6.46% | 4.21% | 5.13% | -2.32% |
| CS(=O)(=O)N1CCOCC2(CN(Cc3ccco3)CCO2)C1 (stereo unspecified) | -1.05% | 5.48% | 3.7% | 1.39% | -1.19% | 4.79% | 5.39% | 1.38% | 6.25% | 11.1% | 0.698% |
| O=C(CCNc1ncccn1)N1CCCC(n2ccnc2)C1 (stereo unspecified) | -7.87% | 6.33% | 7.8% | -0.356% | -2.77% | 0.645% | 9.78% | 12% | 8.33% | 15.2% | -20.9% |
| Cc1nn(C)c(C)c1C1CCCN1C(=O)CCc1cscn1 (stereo unspecified) | -2.32% | -5.26% | -4.9% | 0.0636% | 0.467% | 0.36% | 6.18% | -8.57% | 1.48% | 1.24% | 2.83% |
| Cc1ncccc1O[C@H]1CCN(C(=O)c2cccs2)CC[C@@H]1O | -1.97% | -9.46% | 7.91% | 0.722% | -2.17% | -2.09% | 2.03% | 4.21% | 1.07% | -1.3% | -0.631% |
| COc1c(CNCc2ccc(CN(C)C)cc2)c(C(C)C)nn1C | 2.77% | -5.26% | 5.16% | 1.34% | -1.5% | 3.45% | 2.34% | 11.8% | -0.49% | 4.88% | -1.54% |
| OC(CN1CCC(c2ccn[nH]2)CC1)c1cccc(F)c1 (stereo unspecified) | 1.18% | 12.7% | 4.09% | 4.6% | -3.49% | 6.84% | 6.31% | 13.5% | 5.42% | 11.4% | -4.54% |
| COc1cnc(C2(O)CCN(C(=O)c3cccnc3)CC2)c(OC)n1 | -4.3% | 4.05% | 11.7% | 7.31% | -1.78% | -0.696% | -0.156% | -1.41% | 5.38% | 6.49% | -4.19% |
| CSCC(=O)N1C[C@H]2CC[C@@H]1CN(Cc1ccccc1)C2 | -2.57% | 8.22% | 14.1% | -0.0854% | 0% | 0.455% | 10.8% | 15.3% | 11.8% | 12.5% | -6.22% |
| COc1cc(C(=O)N2CCCC(CNS(C)(=O)=O)C2)cc(OC)c1C (stereo unspecified) | -5.54% | 13.5% | 77.8% | -1.48% | 2.74% | 0.802% | 1.26% | 11% | 7.39% | 16.1% | -4.09% |
| CCc1cnc2c(c1NCc1cccc(OC)c1)c(=O)n(C)c(=O)n2C | -0.146% | 23.4% | -3.97% | -14.3% | 0.0986% | -4.52% | 5.74% | 19.2% | 3.17% | 14.1% | -8.85% |
| CC(NC(=O)NCc1ccc(Cl)s1)c1ccccn1 (stereo unspecified) | -1.22% | 11.4% | 6.06% | 1.35% | -3.38% | 2.37% | 5.49% | 12.4% | 3.12% | 15.2% | -12.8% |
| COCCn1cc(C(=O)N2CCCC2c2cccc(F)c2)ccc1=O (stereo unspecified) | 1.54% | -5.41% | -0.655% | 0.523% | -2.7% | 2.38% | 7.07% | -0.304% | -2.65% | -56.1% | -2.35% |
| O=C(CCc1cnn(-c2ccccc2)c1)N1CCCC(n2cccn2)C1 (stereo unspecified) | -2.31% | 10.5% | 2.58% | 12.9% | 3.38% | 4.98% | 0.668% | 14.7% | 8.33% | 17.1% | -11.6% |
| Cc1ccc(CNCC2CCc3nnc(C(C)C)n3C2)s1 (stereo unspecified) | -1.99% | -1.39% | -8.87% | -3.91% | -1.46% | -3.97% | 4.56% | -6.98% | 1.05% | 0% | -1.15% |
| Cc1nc(NC(=O)CN2CCc3c(nc(C(C)C)n3C)C2)sc1C | -3.02% | 5.41% | -2.02% | 11% | 8.69% | -1.43% | 19.8% | 15% | 6.88% | 19.5% | -1.68% |
| CCc1ccc(CN2CCC3(CC2)CNC(=O)CO3)o1 | -2.61% | 2.7% | 1.59% | -0.0986% | 1.76% | 1.25% | 1.77% | -14.2% | 2.97% | -3.66% | -0.389% |
| Cc1cnc2n(c1=O)CC(C(=O)NC1CC1)CS2 (stereo unspecified) | -4.55% | -21.9% | -9.15% | -1.37% | 0.979% | 4.54% | 6.21% | 1.36% | 2.15% | 0% | -5.19% |
| Cc1nc(CN2CCC(CNC(=O)Nc3ccccn3)CC2)oc1C | -6.4% | 2.7% | -0.75% | -0.537% | -1.27% | -0.744% | -1.46% | -2.29% | 4.3% | 11.1% | -2.16% |
| CCCS(=O)(=O)N1CCN(c2cc(-n3nc(C)cc3C)nc(C)n2)CC1 | -2.23% | 0% | -0.103% | 1.6% | 7.57% | 2.76% | 10.7% | -11% | 2.15% | -3.7% | -4.3% |
